PMC4336329 (PLoS ONE, 2015)
The whole screen tested about 310,000 compounds, of which about 14,000 (4.5%) showed an effect of 50% or more. The effect is printed as a negative number. Many of the other results were omitted from the sample, so strong results are more common in it than they were.

target: human ether-à-go-go-related gene (hERG) potassium channel (human, UniProt Q12809); assay: primary screen, population patch clamp on CHO cells stably expressing hERG; higher = less effect of the substance
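Note: peak tail current of the secondary pulse compared with the same well before compound.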

Sequence of human ether-à-go-go-related gene (hERG) potassium channel (Q12809 whole entry, looked up): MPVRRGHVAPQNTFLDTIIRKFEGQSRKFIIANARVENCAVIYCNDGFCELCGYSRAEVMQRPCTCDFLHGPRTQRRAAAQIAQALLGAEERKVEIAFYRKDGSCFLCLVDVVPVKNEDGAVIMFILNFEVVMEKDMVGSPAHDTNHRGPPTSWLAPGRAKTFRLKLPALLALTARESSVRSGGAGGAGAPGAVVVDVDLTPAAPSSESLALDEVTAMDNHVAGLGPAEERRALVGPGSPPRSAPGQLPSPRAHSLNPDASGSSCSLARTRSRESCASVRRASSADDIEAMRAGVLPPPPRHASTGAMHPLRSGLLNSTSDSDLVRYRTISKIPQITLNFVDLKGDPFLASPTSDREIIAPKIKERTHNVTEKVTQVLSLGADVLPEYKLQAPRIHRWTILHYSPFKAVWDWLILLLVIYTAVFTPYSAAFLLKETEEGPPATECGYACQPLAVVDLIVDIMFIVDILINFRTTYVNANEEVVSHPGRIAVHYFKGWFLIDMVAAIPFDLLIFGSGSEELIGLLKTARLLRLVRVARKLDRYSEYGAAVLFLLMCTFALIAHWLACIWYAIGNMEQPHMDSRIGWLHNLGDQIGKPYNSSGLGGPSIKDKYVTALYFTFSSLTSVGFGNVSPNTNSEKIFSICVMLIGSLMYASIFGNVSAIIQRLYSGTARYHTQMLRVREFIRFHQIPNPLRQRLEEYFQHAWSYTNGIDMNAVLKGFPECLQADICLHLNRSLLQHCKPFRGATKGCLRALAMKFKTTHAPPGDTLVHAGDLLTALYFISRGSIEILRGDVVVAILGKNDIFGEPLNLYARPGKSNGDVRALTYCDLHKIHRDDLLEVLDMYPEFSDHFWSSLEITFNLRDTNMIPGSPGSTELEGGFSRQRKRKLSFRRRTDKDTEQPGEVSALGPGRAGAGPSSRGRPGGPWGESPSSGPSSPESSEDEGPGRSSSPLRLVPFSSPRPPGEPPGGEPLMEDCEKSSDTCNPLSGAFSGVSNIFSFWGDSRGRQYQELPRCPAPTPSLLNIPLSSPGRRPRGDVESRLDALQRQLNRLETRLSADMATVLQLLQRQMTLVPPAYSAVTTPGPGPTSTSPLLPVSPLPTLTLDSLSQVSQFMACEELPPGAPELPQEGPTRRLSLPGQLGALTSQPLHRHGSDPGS

Row | SMILES | hERG current change (%, negative = inhibition) at 10uM [%]
1 | CCc1ccc(OCCSc2nc3ccccc3n2CC(=O)O)cc1 | 3.37
2 | Fc1ccc(NC(=S)N/N=C/c2cccc(Br)c2)c(F)c1 | 3.9
3 | CCCCCn1c(=N)n(CC(O)COc2ccccc2OC)c2ccccc21 (stereo not drawn) | -75.9
4 | Cc1ccccc1-n1nc(C(=O)c2cccs2)cc(-c2nc3ccccc3[nH]2)c1=N | -1.9
5 | CC1(C)C(=O)OC(c2ccc([N+](=O)[O-])cc2)C(C)(C)C1=O (stereo not drawn) | 18.4
6 | CC1(C)Cc2nc(-c3ccccc3)nc(SCC(O)CO)c2CO1 (stereo not drawn) | -15.8
7 | COc1cc(C(=O)NC2CC(C)(C)Cc3c2cnn3-c2ccccc2)cc(OC)c1OC (stereo not drawn) | 8.92
8 | O=C(CSc1nnc(CNC(=O)c2ccco2)o1)Nc1nc2ccccc2s1 | 16.1
9 | CCOC(=O)c1c(C)[nH]c(C(=O)OCc2ccc(F)cc2)c1C | -0.855
10 | COc1ccc(NC(=O)c2sc(NC(=O)COc3ccccc3)nc2C)cc1 | 1.76
11 | CCc1ccc(CNCCc2c[nH]c3ccccc23)cc1.O=C(O)C(=O)O | -40.9
12 | Cc1ccc(/C=N/Nc2ccc(Cl)nn2)cc1 | -0.808
13 | O=[N+]([O-])c1ccccc1CSc1nnc2ccccn12 | -0.991
14 | CC(=O)OCCCCCCCCCCC[N+]1(C)CCCCC1.[I-] | -7.49
15 | CCN1CCN(c2ccc(S(=O)(=O)N3CCOCC3)cc2NC(=O)CCC(C)C)CC1 | -26.3
16 | Cc1ccc(NC2=C(Cl)C(=O)OC2OC(=O)c2ccco2)cc1 (stereo not drawn) | -42.2
17 | COc1ccc(/C=N/NC(=O)c2ccccc2F)cc1CN1CCN(c2ccc(F)cc2)CC1 | -76.2
18 | O=C(Nc1ccc(-c2nc3ccccc3s2)c(O)c1)C1=COCCO1 | -73.1
19 | CN(C)C(=O)c1cc2cc([N+](=O)[O-])ccc2s1 | -38.9
20 | C=CCOc1ccc(-c2nc3c(c(=O)[nH]c(=O)n3CCC)n2CCCC)cc1 | -5.34
21 | COc1ccc(Cc2nnc(SCC(=O)N3CCCC3)o2)cc1 | 2.54

Row | SMILES | hERG current change (%, negative = inhibition) at 10uM [%]
22 | Cc1ccc(/C=C/C(=O)N2CCCC(C(N)=O)C2)o1 (stereo not drawn) | -8.59
23 | COc1cc(C(C)=O)ccc1OCC(O)CN1CCN(c2ccc(C)cc2C)CC1 (stereo not drawn) | -58.3
24 | COC(=O)c1ccccc1OCCCOc1ccc(C=O)cc1OC | -4.02
25 | O=C(CSc1ccccc1)N1CCN(S(=O)(=O)c2ccccc2F)CC1 | -23.9
26 | COc1ccc(C(=O)N2CCN(S(=O)(=O)c3ccc(F)cc3)CC2)cc1OC | 10.9
27 | FC(F)Oc1ccc(-n2cc(-c3ccccc3)[n+]3c2CCCCC3)cc1.[Br-] | -55.6
28 | CCN1CCCC(OC(=O)Nc2ccccc2)C1 (stereo not drawn) | 2.47
29 | CC(=O)c1ccccc1OCc1ccc(S(=O)(=O)Cc2ccccc2)cc1 | -26.6
30 | O=C(Cc1noc2ccccc12)NNC(=S)Nc1ccc(Cl)cc1 | 16.5
31 | CCOC(=O)Cc1csc(NC(=O)c2ccc(S(=O)(=O)N(CCOC)CCOC)cc2)n1 | -1.25
32 | CCN1CCCC1CNCc1cc(OC)c(OC)c(OC)c1.Cl (stereo not drawn) | 1.63
33 | CCCN1CCN(CC(=O)Nc2cc(OCC)ccc2OCC)CC1.Cl | -57.6
34 | CC(NC(=O)c1ccc(CS(C)(=O)=O)cc1)c1cccc2ccccc12 (stereo not drawn) | 10.1
35 | Cc1ccc(NC(=S)N(CCN(C)C)C(C)c2ccco2)cc1C (stereo not drawn) | -44.3
36 | CCN(c1ccccc1)S(=O)(=O)c1ccc(Cl)c(NC(=O)COC(=O)c2ccc[nH]c2=O)c1 | 3.13
37 | COc1ccc(-n2c(=O)c(CCC(=O)N(C)Cc3cccs3)nc3ccccc32)cc1 | -38.7
38 | CC1(C)Cc2c(cnn2-c2ccccc2)C(NC(=O)CCc2ccncc2)C1 (stereo not drawn) | -68.8
39 | O=C(CCCNS(=O)(=O)c1cccc2nsnc12)NCc1ccc(Cl)cc1 | -37.9
40 | CC(=O)N1CCC(=NNc2ncc(C(F)(F)F)cc2Cl)CC1 | 2.73
41 | Cc1ccc(C)n1-c1ccc(C(=O)NC2CCN(Cc3ccccc3)CC2)cc1 | -65.5
42 | Cc1cc(C)n(-c2nc(NC(C)(C)C)nc(NC(C)(C)C)n2)n1 | -6.46
